Anthrax LF prot = blocks Bacillus anthracis lethal factor protease. 0.12% of 360,000 active. multiplex microsphere protease cleavage assay, LF. inhibition, % at 10 µM. AID 588501; note: plate controls were buffer without enzyme for full effect and enzyme alone for no effect
PfHsp40 yeast = compounds rescuing yeast from Plasmodium falciparum HSP40 toxicity | 0.68% of 340,000 active | growth rescue, % at 12.5 µM | AID 504582 | S. cerevisiae expressing PfHsp40, growth rescue, ATP luminescence; in the data active = growth rescue above about 28%, passing the limit was not always enough; inconclusive = no clear call, values can overlap the other calls;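 note: yeast W303a lacking pdr1 and pdr3 grown in galactose medium; growth measured after three days at 30 °C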
MazEF act = activators of E. coli MazEF toxin-antitoxin RNase | 0.32% of 350,000 active | P0AE70 | activation, % at 20 µM | FAM/BHQ RNA-DNA oligo cleavage fluorescence, 5 h; in the data active = activation above about 50%
Target sequence (P0AE70 whole entry, looked up): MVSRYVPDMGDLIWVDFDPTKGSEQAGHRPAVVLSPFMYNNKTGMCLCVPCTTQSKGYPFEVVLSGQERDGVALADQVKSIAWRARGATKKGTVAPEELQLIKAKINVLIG
BoNT-F LC inh = BoNT F light chain protease inhibition. Multiplex microsphere protease cleavage assay, flow cytometry. inhibition, % at 10 µM. 0.22% of 360,000 active. AID 588497; in the data active = inhibition above about 35%, passing the limit was not always enough; inconclusive = no clear call, values can overlap the other calls; note: plate controls were buffer without enzyme for full effect and enzyme alone for no effect
BoNT A protease = BoNT A light chain protease inhibition; 0.17% of 360,000 active; inhibition, % at 10 µM; AID 588499; multiplex microsphere protease substrate cleavage, flow cytometry; note: plate controls were buffer without enzyme for full effect and enzyme alone for no effect
Autofluor counter = compound fluorescence in toxin protease inhibitor counterscreen; compound autofluorescence counterscreen, microsphere flow cytometry; stronger effect = higher value; fluorescence intensity (test concentration not listed); 3.1% of 360,000 active; AID 624483; in the data active = fluorescence intensity above about 16000; inconclusive = no clear call, values can overlap the other calls
Active calls of the source: *; u = inconclusive; x = not tested or not shown. Shown are actives, neighbours in structure and some others; about 4.3% of the full set was active somewhere. Cut-off read from the data, not from the text of the source, unless noted: active = inhibition above about 30%; inconclusive = no clear call, values can overlap the other calls; inactive = below that.

SMILES	Anthrax LF prot	PfHsp40 yeast	MazEF act	BoNT-F LC inh	BoNT A protease	Autofluor counter
C1=C[C@H]2CC[C@@H]1N(c1ccccc1)O2	-8	0	-1	0	0	3482
COc1ccc(NC(=O)c2cc(-c3ccc(OC)c(OC)c3)on2)cc1OC	-8	0	-1	-4	-1	23014*
O=C(c1ccc(Cl)cc1)c1cnc(Nc2ccccc2Cl)s1	-1	-1	14	-7	u	20938*
COc1cc(C(c2c(C)[nH][nH]c2=O)c2c(C)[nH][nH]c2=O)ccc1OCc1ccc([N+](=O)[O-])cc1	1	0	7	-1	3	21766*
NC(=O)C1CCN(C(=O)c2ccc3c(=O)n(Cc4ccco4)c(SCC(=O)c4ccccc4)nc3c2)CC1	1	0	15	0	-1	3250
Cc1ccc(NC2CCCN(C(=O)c3cn(C)c4ccccc34)C2)cc1C (stereo unspecified)	-2	-2	9	2	0	5978
Cn1c2c(c3ccccc31)CCSC2=O	-5	0	5	1	0	22095*
CN(Cc1nc(-c2cccnc2)no1)S(=O)(=O)c1ccccc1	1	0	-2	7	0	2859
Cc1cc(C)nc(N/N=C/C2=C(O)CC(c3ccc(F)cc3)CC2=O)n1 (stereo unspecified)	-2	x	-1	13	1	6285
COC(=O)c1sccc1NC(=O)c1ccc(Br)s1	2	-1	-7	0	0	22720*
CC(=O)NC(Cc1ccc(F)cc1)C(=O)N1CCN(C(=O)NCc2ccccc2)CC1 (stereo unspecified)	-6	0	1	-1	-1	20125*
CC1(C)CC(=O)C=C(NCc2ccc(C(=O)O)cc2)C1	-6	1	-5	-9	-1	u
Cc1ccc(NC(=O)NC2CCN(CC(=O)Nc3nccs3)CC2)cc1	1	0	2	0	-1	9828
c1ccc(-c2ccc(C3=Nn4c(nnc4-c4cc(-c5ccccc5)n[nH]4)SC3)cc2)cc1	3	-1	-73	2	3	18459*
O=C(CSc1nnc(-c2ccccc2)n1Cc1ccccc1)N1CCOCC1	-2	1	1	0	1	9234
CC1CCN(S(=O)(=O)c2cc(C(=O)NC3(C)CCS(=O)(=O)C3)ccc2Br)CC1 (stereo unspecified)	6	1	2	1	1	3421
O=C(Nc1cccc(C(F)(F)F)c1)c1cc2c(=O)c3ccccc3oc2nc1C(F)(F)F	1	0	9	-5	u	23568*
Cc1cccnc1NC(=O)Nc1cccs1	-6	0	4	-3	u	22281*
COc1ccc(-c2nnc(SCC(=O)/C(C#N)=C(\C)N)o2)cc1	0	-1	24	-2	u	24309*
CCC(Oc1ccccc1OC)C(=O)Nc1ccc2c(c1)OCO2 (stereo unspecified)	-1	-1	1	-2	2	5137
Cc1ccc(Cn2c(CN3CCN(C(=O)c4ccco4)CC3)nc3c2c(=O)n(C)c(=O)n3C)cc1	-1	-1	0	-2	-1	9861
CCN(CC(=O)Nc1ccc2c(c1)OCCO2)C(=O)c1ccc(S(=O)(=O)N(C)C)cc1	0	-1	-11	u	1	5277
N#CC(C#N)=NNc1ccc(-n2ccc(C(F)(F)F)n2)cc1	x	186*	-9	x	x	x
CC1=CC(C)(C)N2C(=O)C3(C(C#N)=C(N)Oc4cc(O)ccc43)c3c(C)c(C)cc1c32 (stereo unspecified)	-2	-1	2	-2	-2	23874*
O=C(CCS(=O)(=O)c1ccccc1)N(CCCN1CCOCC1)c1nc2ccc(F)cc2s1	-5	-1	x	10	-1	6223
SMILES	Anthrax LF prot	PfHsp40 yeast	MazEF act	BoNT-F LC inh	BoNT A protease	Autofluor counter
O=C(Cn1cccc1)N1CCc2ccccc21	-4	2	11	-10	-4	17880*
COc1cc(OC)c(C2CC(=O)N3CN(c4ccccc4)CSC3=C2C#N)cc1OC (stereo unspecified)	-4	0	5	0	u	20460*
C[C@H]1NC(=O)[C@@]2(C)[C@H](c3ccccc3)[C@H]3COc4ccccc4[C@@H]3N2C1=O	-4	0	0	3	0	3486
Clc1ccccc1Sc1ccc(-c2ccccn2)s1	u	x	-5	-21	3	3832
COC(=O)c1cc(NC(=O)C2COc3ccccc3O2)ccc1Cl (stereo unspecified)	-1	2	5	2	2	21646*
CC(=O)N(CCC1(C(C)C)CCOC(C)(C)C1)Cc1ccco1 (stereo unspecified)	0	-1	-3	1	u	19564*
CCOc1cccc(-c2nnc3sc(-c4cc(OC)c(OC)c(OC)c4)nn23)c1	0	1	9	-9	0	11659
COc1ccc(NC(=O)C2CCN(c3cc(-c4ccccc4)nc4ncnn34)CC2)cc1OC	1	0	8	-1	u	20978*
CC(C)[C@H](NC(=O)NCc1ccc(Cl)cc1)C(=O)O	1	-1	3	0	-2	23334*
CC(=O)c1c(O)n(-c2cccc(Cl)c2)c(=O)[nH]c1=O (tested in a mixture with another compound)	-1	0	-25	2	0	6222
CCOC(=O)N1CCN(C(=O)c2cn(C)c(=O)c3c2c2ccccc2n3C)CC1	0	1	2	3	2	22295*
S=C1SCN(Cc2ccccn2)CN1Cc1ccco1	2	2	-4	-3	1	16488*
COc1ccc(N2CCC(CNC(=O)Nc3ccccc3)C2)cc1 (stereo unspecified)	-13	0	-4	-22	6	19305*
COc1ccc(NS(=O)(=O)Cc2ccccc2)cc1OC	0	-2	-3	-2	2	21419*
Cc1ccc(C2Nc3ccc4ccccc4c3C3=C2C(=O)CC(C)(C)C3)o1 (stereo unspecified)	-8	1	-3	1	3	21585*
CC(=O)N1CCc2ccccc2C1CC(=O)O (stereo unspecified)	-1	-1	-8	-4	-1	4551
C=CCC1CCC/C(=N\NS(=O)(=O)c2ccc(C)cc2)C1 (stereo unspecified)	2	-1	1	4	4	3929
Cc1ccc(OCC(=O)N(C)CC(=O)Nc2ccc(Cl)c(C(F)(F)F)c2)c([N+](=O)[O-])n1	-1	-1	-2	-2	-1	2906
O=C(O)c1cn(-c2ccccc2)nc1-c1cccnc1	0	1	5	-1	1	20326*
COC(=O)c1cc(C)sc1NC(=O)c1cccnc1	-1	-1	1	-10	-7	24838*
O=C(CCc1ccc(S(=O)(=O)N2CCOCC2)cc1)Nc1nc(COc2ccccc2)cs1	-1	0	-7	0	2	22376*
Cc1nc(SCC(=O)c2ccc(Cl)cc2)c([N+](=O)[O-])[nH]1	-2	-1	-2	-8	u	24383*
O=C1C2C3C=CC(C3)C2C(=O)N1c1n[nH]c(-c2cccnc2)n1 (stereo unspecified)	-4	1	-2	-14	-1	11494

Source: PubChem BioAssay (several laboratories)
